# Measured potencies and affinities stand elsewhere. Inconclusive results are not listed. Calls of active or inactive are those of the source.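 Rule for the calls, unless noted: active = signal drop whose fitted half-maximal concentration is at most twice the top valid dose, in every test run; inconclusive = mixed calls across runs, poor fit, or flat 30 to 70% inhibition; inactive = wrong direction, flat within 30%, or potency beyond limit.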
# Test: RMG-1 ovarian cancer cell viability loss – cherry-pick, dose response (AID 687029);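 note: cells exposed to compound for 96 hours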
# Settings: RMG-1 viability, CellTiterGlo ATP luminescence, 96 h; series mostly up to 35 µM
row,Structure (SMILES),outcome
1,Cc1ccc(S(=O)(=O)CCC(=O)c2ccc(F)cc2)cc1,inactive
2,COc1cccc2c1C(=O)c1c(O)c3c(c(O)c1C2=O)CC(O)(C(C)=O)CC3OC1CC(N(C)C)C(O)C(C)O1 (stereo not given),inactive
3,COc1cc(-c2cnc3c(NC=O)cc(-c4ccc(C)cc4)cn23)cc(OC)c1OC,inactive
4,COc1cc(/C=C2\COC/C(=C\c3cc(OC)c(OC)c(OC)c3)C2=O)cc(OC)c1OC,inactive
5,N#Cc1c(N)n(C2OC(CO)C(O)C2O)c2ncnc(N)c12 (stereo not given),inactive
6,C[C@H]1CCCCO[C@H](CN(C)C(=O)Nc2ccc(C(F)(F)F)cc2)[C@@H](C)CN([C@@H](C)CO)C(=O)c2cc(NC(=O)Nc3ccc(F)cc3)ccc2O1,inactive
7,CC(=NNC(=S)N1CCN(C2CCCCCC2)CC1)c1ccccn1,inactive
8,C=CC(=O)N=c1sc2ccccc2n1-c1ccccc1,inactive
9,COC(=O)c1ccccc1-c1c2ccc(=N)cc-2oc2cc(N)ccc12,inactive
10,COc1ccccc1-n1cc([C@@H]2C[C@H]3CN(c4ccccc4)C(=O)[C@]34CCCN24)cn1,inactive
11,CNC[C@@H](CC1CCCCC1)NC[C@H](CC(C)C)NCCc1cccc(C(F)(F)F)c1,inactive
12,C=CCNC(=S)N/N=C(\C)c1ccccn1,inactive
13,C[C@H]1CCCCO[C@H](CN(C)C(=O)Nc2ccc(C(F)(F)F)cc2)[C@@H](C)CN([C@@H](C)CO)C(=O)c2cc(NS(=O)(=O)c3ccc(Cl)cc3)ccc2O1,inactive
14,Oc1c(I)cc(I)c2cccnc12,inactive
15,CC(=O)Nc1cc(-c2cccc(C(=O)NCCN(C)C)c2)cn2c(-c3cccc(C(F)(F)F)c3)cnc12,inactive
16,CCC1(O)C(=O)OCc2c1cc1n(c2=O)Cc2cc3c(N)cccc3nc2-1 (stereo not given),inactive
17,O=C(Nc1ccc([N+](=O)[O-])cc1)Nc1nc(-c2ccc(Cl)s2)cs1,inactive
18,COc1ccc(OC)c(-c2nnc3n2N=C(c2ccc(OC)c(OC4CCOC4)c2)CS3)c1 (stereo not given),inactive
19,COc1cc(NC(=O)Cn2ncc(Cl)c(Cl)c2=O)c(C)cc1[N+](=O)[O-],inactive
20,Cn1nnnc1Sc1ncnc2scc(-c3cccc4c3sc3ccccc34)c12,inactive

row,Structure (SMILES),outcome
1,N#Cc1cccc(-c2ccc(C3[C@@H]4CN(C(=O)C5CC5)C[C@H]3N4)cc2)c1 (stereo not given in full),inactive
2,CCOc1ccccc1C1C2=C(COC2=O)Nc2cc3c(cc21)OCO3 (stereo not given),inactive
3,Cc1cccc(C2(c3cccc(C)c3)CC2C(=O)Nc2ccc([N+](=O)[O-])cc2O)c1 (stereo not given),inactive
4,CC[C@@]1(O)C(=O)OCc2c1cc1n(c2=O)Cc2cc3c(N)cccc3nc2-1,inactive
5,CC(=O)OC1CCC2(C)C(CCC3C4CC=C(C(C)=O)C4(C)OC(=O)CC32)C1 (stereo not given),inactive
6,Cn1cc(C2=C(c3ccc(Cl)cc3Cl)C(=O)NC2=O)c2ccccc21,inactive
7,C[C@@H]1CCCCO[C@@H](CN(C)CC2CCCCC2)[C@H](C)CN([C@H](C)CO)C(=O)c2cc(NS(=O)(=O)c3ccc(Cl)cc3)ccc2O1,inactive
8,CCOC(=O)c1cnc2ccc(C(=O)OC)cc2c1Nc1ccc(C(=O)O)cc1,inactive
9,CCN1CCN(Cc2ccc(NC(=O)c3cc(NC(=O)C(=O)c4c[nH]c5ccccc45)cc(OC)c3)cc2C(F)(F)F)CC1,inactive
10,CCC(=O)OCCNc1cc(Sc2nccn2C)c2nonc2c1[N+](=O)[O-],inactive
11,Cc1cccc(C)c1NS(=O)(=O)c1ccc(-c2cnc(C3CC3)o2)cc1,inactive
12,C#CCN(C[C@@H]1[C@@H](OC(=O)Nc2cccs2)[C@@H](OC(=O)Nc2cccs2)Cn2c(=O)ccc(=O)n21)S(=O)(=O)c1ccc(C)cc1,inactive
13,COc1cc(C2C3=C(Nc4ncnn42)c2ccccc2CC3)cc(OC)c1OC (stereo not given),inactive
14,Cc1cc(NC(=O)c2ccc([N+](=O)[O-])o2)ccc1NC(=O)c1ccco1,inactive
15,N#CC1(NC(=O)Cn2ncc(Cl)c(Cl)c2=O)CCCCC1,inactive
16,CCOC(=O)c1cnn(CCOC(=O)c2cccc(F)c2)c1NC(=O)c1cccc(F)c1,inactive
17,CCS(=O)(=O)c1ncc(Cl)c(C(=O)Nc2ccc(S(=O)(=O)N3CCCC(C)C3)cc2)n1 (stereo not given),inactive
18,CC(C)(C)C(=O)Nc1ccc(NC(=O)c2ccco2)nc1,inactive
19,Cc1ccc(C(=O)c2cc([N+](=O)[O-])ccc2N2CCCCC2)cc1,inactive
20,C#CCN(C[C@@H]1[C@@H](OC(=O)NCc2ccc(OC)c(OC)c2)[C@@H](OC(=O)NCc2ccc(OC)c(OC)c2)Cn2c(=O)ccc(=O)n21)S(=O)(=O)c1ccc(C)cc1,inactive

# Test: IOSE-T80 viability loss, PAX8-independent line – cell-based, cherry-pick, selectivity assay for PAX8 inhibitor project, dose response (AID 687032;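 active = fitted half-maximal concentration for viability loss no higher than twice the top valid dose, in every repeat run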;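 note: cells exposed to compound for 96 h before reading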)
# Settings: CellTiterGlo ATP luminescence, 96 h; series mostly up to 35 µM
row,Structure (SMILES),outcome
1,Cc1ccc(S(=O)(=O)CCC(=O)c2ccc(F)cc2)cc1,inactive
2,COc1cccc2c1C(=O)c1c(O)c3c(c(O)c1C2=O)CC(O)(C(C)=O)CC3OC1CC(N(C)C)C(O)C(C)O1 (stereo not given),inactive
3,COc1cc(-c2cnc3c(NC=O)cc(-c4ccc(C)cc4)cn23)cc(OC)c1OC,inactive
4,COc1cc(/C=C2\COC/C(=C\c3cc(OC)c(OC)c(OC)c3)C2=O)cc(OC)c1OC,inactive
5,N#Cc1c(N)n(C2OC(CO)C(O)C2O)c2ncnc(N)c12 (stereo not given),inactive
6,C[C@H]1CCCCO[C@H](CN(C)C(=O)Nc2ccc(C(F)(F)F)cc2)[C@@H](C)CN([C@@H](C)CO)C(=O)c2cc(NC(=O)Nc3ccc(F)cc3)ccc2O1,inactive
7,CC(=NNC(=S)N1CCN(C2CCCCCC2)CC1)c1ccccn1,inactive
8,C=CC(=O)N=c1sc2ccccc2n1-c1ccccc1,inactive
9,COC(=O)c1ccccc1-c1c2ccc(=N)cc-2oc2cc(N)ccc12,inactive
10,COc1ccccc1-n1cc([C@@H]2C[C@H]3CN(c4ccccc4)C(=O)[C@]34CCCN24)cn1,inactive
11,CNC[C@@H](CC1CCCCC1)NC[C@H](CC(C)C)NCCc1cccc(C(F)(F)F)c1,inactive
12,C=CCNC(=S)N/N=C(\C)c1ccccn1,inactive
13,C[C@H]1CCCCO[C@H](CN(C)C(=O)Nc2ccc(C(F)(F)F)cc2)[C@@H](C)CN([C@@H](C)CO)C(=O)c2cc(NS(=O)(=O)c3ccc(Cl)cc3)ccc2O1,inactive
14,Oc1c(I)cc(I)c2cccnc12,inactive
15,CC(=O)Nc1cc(-c2cccc(C(=O)NCCN(C)C)c2)cn2c(-c3cccc(C(F)(F)F)c3)cnc12,inactive
16,CCC1(O)C(=O)OCc2c1cc1n(c2=O)Cc2cc3c(N)cccc3nc2-1 (stereo not given),inactive
17,O=C(Nc1ccc([N+](=O)[O-])cc1)Nc1nc(-c2ccc(Cl)s2)cs1,inactive
18,COc1ccc(OC)c(-c2nnc3n2N=C(c2ccc(OC)c(OC4CCOC4)c2)CS3)c1 (stereo not given),inactive
19,COc1cc(NC(=O)Cn2ncc(Cl)c(Cl)c2=O)c(C)cc1[N+](=O)[O-],inactive
20,Cn1nnnc1Sc1ncnc2scc(-c3cccc4c3sc3ccccc34)c12,inactive

row,Structure (SMILES),outcome
1,N#Cc1cccc(-c2ccc(C3[C@@H]4CN(C(=O)C5CC5)C[C@H]3N4)cc2)c1 (stereo not given in full),inactive
2,CCOc1ccccc1C1C2=C(COC2=O)Nc2cc3c(cc21)OCO3 (stereo not given),inactive
3,Cc1cccc(C2(c3cccc(C)c3)CC2C(=O)Nc2ccc([N+](=O)[O-])cc2O)c1 (stereo not given),inactive
4,CC[C@@]1(O)C(=O)OCc2c1cc1n(c2=O)Cc2cc3c(N)cccc3nc2-1,inactive
5,CC(=O)OC1CCC2(C)C(CCC3C4CC=C(C(C)=O)C4(C)OC(=O)CC32)C1 (stereo not given),inactive
6,Cn1cc(C2=C(c3ccc(Cl)cc3Cl)C(=O)NC2=O)c2ccccc21,inactive
7,C[C@@H]1CCCCO[C@@H](CN(C)CC2CCCCC2)[C@H](C)CN([C@H](C)CO)C(=O)c2cc(NS(=O)(=O)c3ccc(Cl)cc3)ccc2O1,inactive
8,CCOC(=O)c1cnc2ccc(C(=O)OC)cc2c1Nc1ccc(C(=O)O)cc1,inactive
9,CCN1CCN(Cc2ccc(NC(=O)c3cc(NC(=O)C(=O)c4c[nH]c5ccccc45)cc(OC)c3)cc2C(F)(F)F)CC1,inactive
10,CCC(=O)OCCNc1cc(Sc2nccn2C)c2nonc2c1[N+](=O)[O-],inactive
11,Cc1cccc(C)c1NS(=O)(=O)c1ccc(-c2cnc(C3CC3)o2)cc1,inactive
12,C#CCN(C[C@@H]1[C@@H](OC(=O)Nc2cccs2)[C@@H](OC(=O)Nc2cccs2)Cn2c(=O)ccc(=O)n21)S(=O)(=O)c1ccc(C)cc1,inactive
13,COc1cc(C2C3=C(Nc4ncnn42)c2ccccc2CC3)cc(OC)c1OC (stereo not given),inactive
14,Cc1cc(NC(=O)c2ccc([N+](=O)[O-])o2)ccc1NC(=O)c1ccco1,inactive
15,N#CC1(NC(=O)Cn2ncc(Cl)c(Cl)c2=O)CCCCC1,inactive
16,CCOC(=O)c1cnn(CCOC(=O)c2cccc(F)c2)c1NC(=O)c1cccc(F)c1,inactive
17,CCS(=O)(=O)c1ncc(Cl)c(C(=O)Nc2ccc(S(=O)(=O)N3CCCC(C)C3)cc2)n1 (stereo not given),inactive
18,CC(C)(C)C(=O)Nc1ccc(NC(=O)c2ccco2)nc1,inactive
19,Cc1ccc(C(=O)c2cc([N+](=O)[O-])ccc2N2CCCCC2)cc1,inactive
20,C#CCN(C[C@@H]1[C@@H](OC(=O)NCc2ccc(OC)c(OC)c2)[C@@H](OC(=O)NCc2ccc(OC)c(OC)c2)Cn2c(=O)ccc(=O)n21)S(=O)(=O)c1ccc(C)cc1,inactive
